The list is not random: actives were taken first. Their share in the collection is about 8%.
HT1080 IDH1KD tx – toxicity to HT-1080 IDH1 knockdown cells (counter line); HT-1080 IDH1 knockdown viability, ATP luminescence, 48 h; Potency, µM (doses to about 46.1 µM), for inactives: at the top dose activity, negative = toxicity, actives largely listed as cytotoxic; actives 2% (n = 360,000); AID 686971;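 also: 0% = DMSO wells and -100% = cell-free medium wells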
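CellTiter-Glo luminescence after 48 h compound exposure at 37 degrees C of IDH1-knockdown HT-1080 cells in 5% FBS RPMI. %Activity scaled between DMSO wells and cell-free media wells, with curves fitted and assigned curve classes.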
MCF10A rerep – DNA re-replication induction in MCF 10a cells | MCF 10A DNA re-replication, Hoechst nuclear intensity, 48 h | actives 2.9% (n = 350,000) | Potency, µM (titrated, usually from 46.1 µM), for inactives: at the top dose activity, positive = re-replication, actives largely listed as activators; also: % of control where 0% means no effect; nearly all actives have a fitted effect of over 50% in size
KB-3-1 tox – KB-3-1 parental cell cytotoxicity; actives 1.4% (n = 400,000); Potency, µM (titrated, usually from 46.1 µM), hits mostly cytotoxic; KB-3-1 viability, CellTiter-Glo ATP luminescence, 72 h; AID 1347075; also: % is scaled to controls: 0 for no effect and ±100 for the full control effect; nearly all actives have a fitted effect of over 60% in size
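72 h, 37 °C compound treatment of KB-3-1 parental cells; CellTiter-Glo added, 10 min, luminescence read. Data corrected against DMSO-only plates and normalized before curve fitting.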
KB-V1 cytotox – KB-V1 MDR subline cytotoxicity; KB-V1 MDR cells viability, CellTiter-Glo, 72 h; Potency, µM (series often up to 46.1 µM), hits mostly cytotoxic; actives 3.4% (n = 400,000); also: % is scaled to controls: 0 for no effect and ±100 for the full control effect; nearly all actives have a fitted effect of over 60% in size
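Cytotoxicity toward P-gp-expressing KB-V1 cells was determined as loss of CellTiter-Glo luminescence after 72 h at 37 degrees C. Compounds were tested in quantitative HTS format across a concentration range, with curves fitted to normalized data.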
SW480 rereplic – induces DNA re-replication in SW480 colon adenocarcinoma cells. SW480 DNA re-replication, Hoechst DNA content imaging, 48 h. Potency, µM (titrated, usually from 46.1 µM), for the others: at the top dose re-replication activation, actives largely listed as activators. actives 1.8% (n = 340,000). AID 624297; also: % of control where 0% means no effect; nearly all actives have a fitted effect of over 55% in size
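Compounds, transferred as 23 nL by pin tool, were incubated with cells for 48 hr; DNA content per nucleus was then quantified by Hoechst staining and fluorescence plate imaging.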
HT1080NT lethal – kills 2HG-producing HT-1080-NT fibrosarcoma cells | HT-1080-NT fibrosarcoma viability, CellTiter-Glo ATP luminescence, 48 h | Potency, µM (titrated, usually from 46.1 µM), for inactives: top-dose activity, negative = less viability, hits mostly cytotoxic | actives 1.6% (n = 360,000) | AID 686970;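 also: NT is the 2HG producing partner of a matched IDH1 knockdown line; 0% = DMSO-treated cells and -100% = media-only wells without cells; nearly all actives have a fitted effect of over 55% in size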
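Toxicity toward the 2HG-producing NT line was scored as %Activity, normalised to DMSO and no-cell wells, from CellTiter-Glo luminescence after 48 hours' treatment.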
Numbers without * were called inactive; i = inactive; ? = inconclusive; · = no result shown; ! = not confirmed by another sample; [ ] = another dose, or the depositor's remark. Calls follow the shape of the dose curve; as a rule, active = well fitted curve in the direction sought with a large enough effect; inconclusive = small, poorly fitted or top-dose-only effect, or another doubt; inactive = no such curve, though single readings can be large; an effect the other way counts as inactive or inconclusive. Potency is read from the fitted curve at half-maximal effect.

SMILES	HT1080 IDH1KD tx	MCF10A rerep	KB-3-1 tox	KB-V1 cytotox	SW480 rereplic	HT1080NT lethal
CCc1ccc2c(c1)Sc1ccccc1CC2N1CCN(C)CC1 (centres undefined)	-27%	?	i	i	26µM*	-19%
CCC(C)OC(=O)c1c(N)n(Cc2cccs2)c2nc3ccccc3nc12 (centres undefined)	?	12µM*	?	i	?	-16%
CCn1c(O)c(C=NCc2cccs2)c(=O)n(CC)c1=S	6%	?	i	i	-1%	0%
Oc1c(Cl)c(Cl)c(Cl)c(Cl)c1Cl	?	8.2µM*	i	?	-9%	?
CC(C)(C)OC(=O)c1c(N)n(Cc2ccco2)c2nc3ccccc3nc12	-5%	?	i	i	?	-9%
CN1CCN(c2ncnc3nc[nH]c23)CC1	1%	0.26µM*	i	i	-108%	0%
O=c1[nH]c2ccccc2n1C1CCN(C(CCc2ccccc2)c2nnnn2C2CCCC2)CC1 (centres undefined)	?	·	?	3.3µM*	·	?
CCN(CC)C(=O)Oc1nnc(SC(C)C)n1-c1ccc(Cl)c(Cl)c1	-14%	15%	i	?	-29%	-3%
CN1CCN(c2ccc([N+](=O)[O-])c(NCc3ccco3)c2)CC1	6%	?	i	12µM*	-4%	2%
C=C(C)CSc1nnc([C@@H](N)Cc2c[nH]c3ccccc23)o1	2%	4%	i	i	-1%	13%
CC/C(=N\N1CCCCCC1)c1c(O)n(-c2ccccc2C)c(=O)[nH]c1=O	4%	11%	i	12µM*	-1%	3%
CN(C)C(=O)Oc1ccc(-c2cn3cc(C(F)(F)F)ccc3n2)cc1	23%	11%	i	i	?	3%
COC(=O)C1=C(c2cccc(OCc3ccccc3)c2)C[C@@H]2CC[C@H]1N2C(=O)NCc1ccc(F)cc1	-11%	5%	i	?	11%	12%
CC1(c2ccccc2)CC(C)(C)N2C(=O)C3(C(C#N)=C(N)Oc4cc(O)ccc43)c3cccc1c32 (centres undefined)	?	?	i	21µM*	6%	?
O=C(CNC(=O)c1ccc(Br)cc1)Nc1ccc(Br)cc1C(=O)c1ccccc1	0%	1%	i	i	-3%	0%
COC(=O)C1=C(c2ccc(F)cc2OCc2ccccc2)C[C@@H]2CC[C@H]1N2C(=O)NCc1ccc(C(F)(F)F)cc1	-4%	15µM*	i	i	-5%	-2%
Nc1ccc2ccc3cccc[n+]3c2c1	-19%	1%	?	i	2.9µM*	-18%
COc1ccc(NC2=CC(=O)CC(c3ccccc3)C2)c(OC)c1 (centres undefined)	2.5µM*	24%	?	2.6µM*	-2%	3.5µM*
C[C@H](O)[C@H]1CC[C@H]2[C@@H]3CCC4=CC(=O)CC[C@]4(C)[C@H]3CC[C@]12C	-3%	?	i	15µM*	-13%	-5%
COC(=O)C1=C(c2ccc(F)cc2OCc2ccccc2)C[C@@H]2CC[C@H]1N2C(=O)NCCOc1ccccc1	5%	?	?	?	-8%	0%
O=C(Nc1ccc(Cl)cc1)Nc1ccc(Cl)c(Cl)c1	?	?	?	21µM*!	?	?
Cc1ccc(N2C(=O)NC(=O)/C(=C/C=C/c3ccco3)C2=O)cc1	23µM*	9.2µM*	?	18µM*	16µM*	?
C[C@H]1COc2cccc(N3CCN(C)CC3)c2S(=O)(=O)N1	11%	·	i	i	·	17%
O=Nc1c(O)c2ccccc2c2ccccc12	2.9µM*	6.5µM*	4.6µM*	16µM*	1.8µM*	6.5µM*
Oc1ccc(Cl)cc1Cc1cc(Cl)ccc1O	23µM*	5.2µM*	i	?	?	16µM*
SMILES	HT1080 IDH1KD tx	MCF10A rerep	KB-3-1 tox	KB-V1 cytotox	SW480 rereplic	HT1080NT lethal
Cn1c(O)c(C=NCCN2CCN(C(=O)c3ccccc3)CC2)c(=O)n(C)c1=O	17%	9%	i	i	-1%	7%
CC1CC(NC(=O)C2C3CCC(O3)C2C(=O)O)CC(C)(C)C1 (centres undefined)	?	?	i	i	?	?
COc1ccc(-n2c(O)c(C=NCCN3CCN(C(C)=O)CC3)c(=O)[nH]c2=S)cc1	2%	3%	i	i	-7%	-9%
O=[N+]([O-])/C=C/c1c(Cl)cccc1Cl	?	3.7µM*	?	?	6.5µM*	?
Cc1ccc(N/N=C/c2c(O)n(-c3ccccc3)c(=O)[nH]c2=O)cc1	2.9µM*	0%	i	i	-5%	?
COC(=O)C1=C(c2ccc(F)cc2OCc2ccccc2)C[C@@H]2CC[C@H]1N2C(=O)NCc1cccc(OC)c1	-17%	25%	?	i	14%	-16%
COc1ccc(-n2c(O)c(C(C)=NC3CC3)c(=O)[nH]c2=O)cc1	14%	15%	i	i	-2%	17%
COP(=O)(OC)c1nc(-c2cccc3ccccc23)oc1NCCc1ccccc1	?	21µM*	i	?	?	?
Clc1ccc(CNC2CN3CCC2CC3)cc1 (centres undefined)	8%	9%	i	i	-3%	5%
CC(C)(O)[C@H]1O[C@H]2CC[C@@]3(C)[C@@](O)(CC[C@H]4Cc5c([nH]c6ccccc56)[C@@]43C)C2=CC1=O	?	?	i	i	0.73µM*	?
Cc1cc2c(C(C)C)c(O)c(O)c(C=O)c2c(O)c1-c1c(C)cc2c(C(C)C)c(O)c(O)c(C=O)c2c1O	·	?	1.5µM*	?	13µM*!	·
Cc1ccc2c(CN3CC=C(c4ccccc4)CC3)cc(=O)oc2c1C	5%	3%	i	i	6%	4%
ClC1=C(Cl)C(Cl)=C(Cl)C1=C/C=C/c1ccccc1	-16%	3.7µM*	4.6µM*	4.1µM*	?	-9%
COc1ccc2[nH]cc(CCN(C)C)c2c1	0%	1%	i	i	-32%	1%
CCN1CCC2(CCNC2)C1 (centres undefined)	6%	-1%	i	i	7%	17%
